Rows were chosen to be rich in hits. Some 2.4% of all compounds tested hit in one or more screens of this group.
D2 antag – antagonists of human D2 dopamine receptor. P14416. HEK293 TREx D2 cells, calcium flux, dopamine EC80. inhibition, % at 10 µM. 2% of 340,000 active; in the data active means inhibition above about 30%; inactive means below that, where a call was filed; further: 0% is about no effect
Target sequence (P14416 whole entry, looked up): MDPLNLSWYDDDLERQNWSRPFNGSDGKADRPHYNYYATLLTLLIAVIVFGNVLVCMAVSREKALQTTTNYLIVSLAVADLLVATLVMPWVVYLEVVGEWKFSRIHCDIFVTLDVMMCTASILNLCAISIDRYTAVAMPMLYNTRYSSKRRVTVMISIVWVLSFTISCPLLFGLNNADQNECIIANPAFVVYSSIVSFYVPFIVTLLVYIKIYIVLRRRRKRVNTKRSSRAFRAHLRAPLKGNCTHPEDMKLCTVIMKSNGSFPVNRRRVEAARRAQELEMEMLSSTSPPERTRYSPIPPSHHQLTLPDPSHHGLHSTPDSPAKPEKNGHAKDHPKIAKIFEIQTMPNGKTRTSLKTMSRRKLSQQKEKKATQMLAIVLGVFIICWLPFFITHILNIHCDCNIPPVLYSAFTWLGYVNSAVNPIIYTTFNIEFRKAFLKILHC
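HEK293 T-REx D2 cells, tet-induced, calcium dye no-wash. Cpd pintool add, 180 s kinetic, then EC80 DA, 180 s kinetic. Ca flux read.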
D2 ag-1 – human D2 receptor agonism in beta-arrestin assay. AID 624465. 0.084% of 360,000 active. activation, % (concentration not given with the values). P14416. DiscoveRx PathHunter D2 beta-arrestin, luminescence, 90 min; 100% = 57 uM dopamine signal; in the data active means activation above about 40%; inconclusive means between about 15% and that limit
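Agonist mode: compounds alone added to overnight-plated D2 PathHunter cells for 90 min at 37 C, with 57 uM final dopamine (EC100) defining full response. Beta-arrestin recruitment detected by chemiluminescent reagent, read after 1 h at ambient temperature.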
D2 PAM-1 – positive allosteric modulators of human D2 dopamine receptor; P14416; DiscoveRx D2 beta-arrestin cells, luminescence, 90 min; 100% = 57 uM dopamine signal; potentiation, % (test concentration not listed); 0.23% of 360,000 active; in the data active means potentiation above about 50%; inconclusive means mostly about 30% to 49%
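D2 cells co-treated with compound plus 50 nM dopamine (EC20) for 90 min at 37 deg C to detect potentiation. Beta-arrestin recruitment was read as enzyme-fragment luminescence after 1 h at ambient temperature. Full response was set by 57 uM dopamine.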
D2 ag-2 – D2 dopamine receptor (human) agonism; P14416; HEK293 T-REx D2 cells, calcium flux agonist mode; activation, % at 2 µM; 0.53% of 340,000 active; AID 485358;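 active means activation over 3 SD above normal in the single-dose calcium agonist read, cut at about 30% in these data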; further: 0% is about no effect
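Calcium-flux readout, 1 cycle/sec over 180 s following compound pin transfer, in inducible HEK293 Trex D2 cells (force-coupled); dopamine controls included. Positive calcium responses during this window marked compounds as potential agonists.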
D2 PAM-2 – positive allosteric modulators of human D2 dopamine receptor | P14416 | HEK293 T-REx D2, calcium flux, EC20 dopamine potentiation | potentiation, % at 10 µM | 0.34% of 340,000 active | AID 485347;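 active means potentiation over 3 SD above the plate norm, cut at about 30% in these data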; further: 0% is about no effect
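Calcium flux readout, no-wash dye, 1 read/s. Inducible HEK293 Trex D2 line, overnight 30 C. Compound alone 180 s (agonist flags), then EC20 dopamine, another 180 s to score potentiation.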
* hit, by the source's call; u = inconclusive; x = no result shown.

SMILES	D2 antag	D2 ag-1	D2 PAM-1	D2 ag-2	D2 PAM-2
O=C(c1cc2nc(-c3cccs3)cc(C(F)(F)Cl)n2n1)N1CCCc2ccccc21	19.0	-4.6	-6.0	0.5	13.0
Oc1ccccc1N1CCN(Cc2ncc(-c3ccccc3)o2)CC1	56.9*	-2.7	-15.3	0.6	-34.7
COc1cc(OC)cc(N(C(=O)c2snc(C(N)=O)c2N)C(C(=O)NCC2CCCO2)c2ccc(C)o2)c1 (configuration not stated)	11.3	x	x	0.2	34.6*
O=C(NCC1OCCc2ccccc21)c1cc(COc2ccc(F)cc2Cl)on1 (configuration not stated)	50.2*	-2.9	-9.3	0.7	-10.2
CC(C)c1ccc2occ(-c3nn[nH]n3)c(=O)c2c1	32.4*	-3.7	-2.0	0.9	-3.9
COc1ccccc1OCCCC(=O)Nc1nnc(C2CCCO2)s1 (configuration not stated)	2.4	-1.9	-4.2	0.0	4.6
CN(C)C=NC(=O)c1cc(C(=O)c2ccc(F)cc2)c[nH]1	5.4	-0.9	-4.5	-0.1	-0.6
C[C@H](CO)N1C[C@H](C)[C@@H](CN(C)C(=O)NC2CCCCC2)Oc2ccc(NC(=O)CCC(F)(F)F)cc2C1=O	x	0.3	-11.1	x	x
CC(=O)N1CCN(C(=O)c2cc(S(=O)(=O)N(C)Cc3ccccc3)ccc2Cl)CC1	30.1*	-0.2	14.5	1.5	25.6
C/C=C(\C)C(=O)Nc1cccc(C2=NOC3(C2)C[C@H](C(N)=O)N(C(=O)c2cc([N+](=O)[O-])cc([N+](=O)[O-])c2)C3)c1 (some centres not stated)	13.6	12.1	71.1*	0.3	-5.9
COc1cccc(CNC(=O)c2nn(-c3ccc(C)cc3)c(=O)c3c2c2ccccc2n3C)c1	x	x	x	0.5	1.6
Clc1ccccc1OCc1nnc(-c2ccccc2Br)o1	36.2*	-1.5	-16.5	-1.0	-1.9
COc1cc(-c2nc(Cn3nnc(C(=O)Nc4cc(C)cc(C)c4)c3C)c(C)o2)cc(OC)c1OC	x	x	x	1.7	11.2
CC(=O)Nc1sc2c(c1CN1CCN(c3ccccn3)CC1)CCCC2	-9.7	-2.6	-30.7	16.1	-24.1
O=C(NC(=O)N1CCN(c2cccc(Cl)c2)CC1)c1ccccc1	2.9	0.9	-19.5	-1.6	4.8
Cc1ccc(Oc2cc([N+](=O)[O-])cc3c2C(=O)Nc2ccccc2O3)cc1	30.1*	1.9	6.2	1.8	13.9
CCN1CCN(C2=C(NS(=O)(=O)c3ccc(C)cc3)C(=O)c3ccccc3C2=O)CC1	39.3*	2.7	-24.1	-0.1	-1.1
CC1CCc2cc(F)ccc2N1C(=O)C12CCC(C)(C(=O)O1)C2(C)C (configuration not stated)	32.0*	-3.2	0.7	0.0	-5.4
Cc1nc2ccc(C(=O)N3CCCC(CO)(Cc4ccc(F)cc4F)C3)cc2nc1C (configuration not stated)	30.1*	2.4	-8.3	0.5	-24.8
COc1ccc(NC(=O)C2CCN(C(=O)Nc3ccccc3)CC2)cc1S(=O)(=O)N(C)C	77.2*	-1.6	-39.0	1.0	-30.2
CC(=O)Nc1ccc(NC(=O)CCC(=O)c2ccc(C)cc2)cc1	x	x	x	-0.9	8.6
COc1ccc(-c2csc(NCc3ccco3)n2)cc1	-9.7	-5.7	-9.3	-0.3	8.3
Cc1cc(C)c(Cn2c(CCNC(=O)c3ccco3)nc3ccccc32)c(C)c1	x	x	x	x	-7.8
O=C1c2ccccc2C(=O)c2c(Nc3ccc(CCO)cc3)ccc(O)c21	19.5	41.1*	-13.7	1.2	-3.6
CCCS(=O)(=O)N1CCC(C(=O)NCCN2CCC(Cc3ccccc3)CC2)CC1	33.9*	1.3	-5.2	38.0*	-20.5
SMILES	D2 antag	D2 ag-1	D2 PAM-1	D2 ag-2	D2 PAM-2
CC(=O)OC1CC2(C)/C(=N\O)CCC2C2CCc3cc(O)ccc3C12 (configuration not stated)	x	41.5*	4.8	x	x
OC(COc1ccccc1)CN1CCN(CC(O)COc2ccccc2)CC1 (configuration not stated)	30.5*	-3.6	-4.2	0.7	0.1
CCCN1CCCc2cc(CN)ccc21	9.0	3.6	50.4*	-0.1	-8.8
O=C(O)c1ccc2noc(-c3ccccc3)c2c1	-11.0	3.0	-4.0	0.5	1.5
NC(N)=NCCCC(NC(=O)c1ccccc1)C(=O)Nc1ccc([N+](=O)[O-])cc1 (configuration not stated)	75.2*	-5.1	-4.6	-0.8	-11.7
CCn1c(=O)cc(SCC(=O)N2CCN(C(=O)c3ccco3)CC2)c2ccccc21	-0.8	-0.2	-10.2	0.1	21.0
CCOC(=O)/C(C(=Nc1ccccc1)Nc1ccccc1)=C(\C)O	-7.8	-1.8	-12.1	-0.6	6.7
O=C(CSc1ccccn1)Nc1nonc1[N+](=O)[O-]	-14.9	63.4*	-8.1	1.6	6.7
O=C(O)c1cc(-c2cccs2)nc2ccc(Br)cc12	33.6*	x	x	0.1	0.4
CCCCC(CC)CNC(=O)CN1C(=O)CSc2ccc(S(=O)(=O)N3CCOCC3)cc21 (configuration not stated)	x	x	x	0.5	-9.1
Cc1cccc(C)c1NC(=S)N/N=C/c1ccc(C(=O)O)cc1	36.2*	-0.5	1.3	0.1	-0.6
Cc1ccc(NC(=O)CS(=O)CC(=O)N(C2CCCC2)C(C)C(=O)NC2CCCCC2)cc1 (configuration not stated)	2.3	-1.5	-27.5	-0.1	48.7*
Cc1cc(C)n(C(=O)CN2C(=O)c3ccccc3C2=O)n1	3.0	-1.2	-5.9	-0.6	-1.9
O=C(Nc1ccc(N2CCN(C(=O)c3ccco3)CC2)cc1)c1ccc([N+](=O)[O-])cc1Cl	-0.5	4.8	-2.5	1.1	-4.3
CC1CCN(C(=O)c2ccc(NC(=O)c3nsc4ccccc34)cc2)CC1	x	x	x	x	11.7
COc1cccc(/C(O)=C2/C(=O)C(=O)N(c3ccccn3)C2c2ccc(OC)c(OC)c2)c1 (configuration not stated)	31.8*	0.4	2.7	1.0	-8.8
O=C(CSc1ccccc1)NNC(=O)c1ccncc1	57.1*	-0.2	0.9	1.0	5.3
COc1ccc(-c2cc(C(F)(F)F)n3ncc(C(=O)N4CCc5ccccc5C4)c3n2)cc1	-8.2	-1.2	-5.0	1.3	1.6
Cc1ccc2nc(NCC(=O)O)nc(-c3ccccc3)c2c1	-1.6	-0.2	2.3	0.1	0.7
Cc1cc(C(=O)COC(=O)C23CC4CC(CC(O)(C4)C2)C3)c(C)n1C	x	-4.1	-0.9	x	x
COc1ccc(-c2noc(CCC(=O)NCCCN3CCN(c4ccc(F)cc4)CC3)n2)cc1	95.3*	-1.9	-3.5	0.9	-20.5
Cc1ccc(C(C(=O)NC2CCCCC2)N(CCCN2CCOCC2)C(=O)c2snc(C(N)=O)c2N)cc1 (configuration not stated)	49.2*	-3.0	-18.9	0.3	-18.0
O=S(c1ccccc1O)S(=O)c1ccccc1O (configuration not stated)	x	-0.1	3.9	x	x
CCn1c(=O)c(C(C)=O)nc2ccccc21	32.8*	-3.7	-8.1	-0.1	-1.7
COc1ccc(NC(=O)C2Cc3c(-c4ccc5c(c4)OCO5)ccnc3O2)cc1OC (configuration not stated)	x	1.8	1.4	x	x
O=C(c1ccc2c3c(cccc13)CC2)C1CCCN(Cc2ccccn2)C1 (configuration not stated)	36.7*	-1.6	-6.6	-0.4	-17.8

Assay outcomes from PubChem BioAssay.
